“And” between values parts separate entries of the source, which are not always exact repeats. Identical values can stand only once. This is part of a sample that, as a whole, favours compounds with a hit. Of some 83,000 tested, about 20% had one in any assay.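 Values shown are percent growth following 48 h exposure of cells in 96-well plates to a single concentration of compound; below 10 was considered active.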 A number with no mark means an inactive call. The source made the active and inactive calls.
Key:
Test in all cases: NCI-60 one-dose screen, 48 h (100 = growth as untreated, 0 = no growth, -100 = all killed)
Conditions in all cases: 10 µM unless noted
NCI/ADR-RES ovarian = system: NCI/ADR-RES ovarian
T-47D breast = system: T-47D breast
BT-549 breast = system: BT-549 breast
MDA-MB-435 melanoma = system: MDA-MB-435 melanoma
SW-620 colon = system: SW-620 colon
MCF7 breast = system: MCF7 breast
HCT-116 colon = system: HCT-116 colon
HCC-2998 colon = system: HCC-2998 colon
KM12 colon = system: KM12 colon

SMILES | growth (NCI/ADR-RES ovarian) | growth (T-47D breast) | growth (BT-549 breast) | growth (MDA-MB-435 melanoma) | growth (SW-620 colon) | growth (MCF7 breast) | growth (HCT-116 colon) | growth (HCC-2998 colon) | growth (KM12 colon)
C#COc1cccc(Nc2ncnc3cc(NC(=O)CF)ccc23)c1 | 35.3% [6.25 µM] | 40.9% [6.25 µM] | 28% [6.25 µM] | -34.2% [6.25 µM] (active) | 25.8% [6.25 µM] | 30.6% [6.25 µM] | 19% [6.25 µM] | 63.8% [6.25 µM] | 28.6% [6.25 µM]
CC1(C)N=C(N)N=C(N)N1c1ccc(CCC(=O)Nc2ccc(S(=O)(=O)F)cc2)cc1 | 117% | 88.9% | 58.7% | 20.8% | 25.8% | 24.9% | 12.3% | 42.3% | 13.3%
CCCCCCCCCCCCCCCCCC1OCC(COC(=O)O[C@@H](C(=O)O[C@H]2C[C@@]3(O)[C@@H](OC(=O)c4ccccc4)[C@@H]4[C@]5(OC(C)=O)CO[C@@H]5C[C@H](O)[C@@]4(C)C(=O)[C@H](OC(C)=O)C(=C2C)C3(C)C)[C@@H](NC(=O)c2ccccc2)c2ccccc2)O1 (stereo not given in full) | 103% | 32.9% | 58.8% | -71.2% (active) | 39.6% | 18.3% | 18.2% | 32% | 14.3%
CC/C(Cc1ccccc1)=C(\c1ccc(OCCN2CCCC2)cc1)c1ccc(OC(=O)NCc2ccccc2)cc1 | 88.1% | 21.2% | 77.9% | 53.6% | -44.1% (active) | -11.1% (active) | -34.2% (active) | 83.1% | 45.7%
C[C@]12CCc3nc(-c4ccc(O)c(O)c4)sc3C1=CC[C@@H]1[C@@H]2CC[C@]2(C)C(=O)CC[C@@H]12 | 73.7% | 69% | 58.1% | 71.3% | 55.4% | 48.4% | 26% | 99.2% | 90.8%
N#CC(NC(=O)CCl)=C(Cl)Cl | 11.8% | -30% (active) | 38.9% | 5.03% (active) | -50.1% (active) | 18.5% | -41.4% (active) | -6.64% (active) | 56.8%
Oc1cc(Cl)ccc1Oc1ccc(Cl)cc1Cl | 7.74% (active) | 17.9% | 8.8% (active) | 15.1% | 21% | 19.3% | 6.58% (active) | 105% | 21.9%
C[C@]12CC[C@H]3[C@@H](C[C@@H]4SC(Nc5ccccc5)=N[C@@]45C/C(=N/O)CC[C@]35C)[C@@H]1CCC2=O | 86.2% | 64.4% | 35.6% | 51.6% | 34.8% | 28.4% | 9.01% (active) | 102% | 67.8%
CC[C@H](C)[C@H](NC(=O)[C@H]1CCCCN1C)C(=O)N(C)[C@H](C[C@@H](OC(C)=O)c1cccc(C(=O)N[C@@H](Cc2ccccc2)C[C@H](C)C(=O)OC)n1)C(C)C | 13.4% | 63.6% | -22.5% (active) | -29.2% (active) | 24.6% | 12.7% | -5.08% (active) | 15.4% | 4.26% (active)
CC[C@H](C)[C@H]1O[C@]2(C=C[C@@H]1C)C[C@@H]1C[C@@H](C/C=C(\C)[C@@H](O[C@H]3C[C@H](OC)[C@@H](O[C@H]4C[C@H](OC)[C@@H](NC)[C@H](C)O4)[C@H](C)O3)[C@@H](C)/C=C/C=C3\CO[C@@H]4[C@H](O)C(C)=C[C@@H](C(=O)O1)[C@]34O)O2 | 0.588% (active) | -27.6% (active) | 3.48% (active) | -83.4% (active) | -68.1% (active) | -85% (active) | -79% (active) | -83.9% (active) | -70.6% (active)
CN(C)C(=S)SSC(=S)N(C)C | 110% and 113% | 85.8% and 95.4% | 101% and 111% | 97.3% | 69.2% and 98% | 70.9% | 99% | 109% | 81.8% and 95.8%
Cc1cc[n+](CCc2ccccc2)cc1 | 91.2% and 111% | 95.4% and 101% | 104% and 107% | 102% and 104% | 101% and 117% | 101% and 104% | 91.2% and 103% | 85.8% and 102% | 105% and 107%
Cc1nnc([S-])o1.[Au+].c1ccc([PH+](c2ccccc2)c2ccccc2)cc1 | 99.6% | 29.6% | 34.1% | 43.9% | -11.8% (active) | 10.3% | 21.6% | 80.2% | 74.2%
N#CCCc1ccccc1 | 104% | 112% | 106% | 104% | 102% | 92% | 104% | 103% | 109%
COC(=O)C1=CCCN(C)C1 | 107% and 115% | 101% and 113% | 97.7% | 98.9% and 96.1% | 111% and 110% | 96.1% and 101% | 102% and 108% | 102% and 124% | 117% and 109%
C[C@]12CCc3sc(Nc4ccc(OC(F)(F)F)cc4)nc3C1=CC[C@@H]1[C@@H]2CC[C@]2(C)C(=O)CC[C@@H]12 | 81.6% | 41.8% | 53.5% | 77.6% | 43.3% | 17.1% | 7.77% (active) | 96.5% | 53.5%
O=S(OO)c1cc(Cl)c(O)c(Cl)c1 (stereo not given) | 101% | 87.6% | 89.1% | 97.1% | 98.3% | 78.6% | 105% | 95.5% | 108%
CC1(C)S[C@H]2CC[C@H]3OC(=O)[C@@H]1N23 | 93.8% | 104% | 85.3% | 93.3% | 113% | 103% | 103% | 97.7% | 111%
COc1ccc(CN)cc1OC | 106% and 103% | 113% and 97.4% | 113% and 102% | 109% | 111% and 99.5% | 103% and 95.5% | 97.8% and 102% | 91% and 106% | 120% and 106%
CO[C@@H]([CH2][Hg][O]C(=O)c1ccccc1)[C@@H]([CH2][Hg][O]C(=O)c1ccccc1)OC | 105% | 87.7% | 110% | 104% | 66.1% | 46.4% | -60.5% (active) | 118% | 101%
O=C(CCCN1CCC2(CC1)C(=O)NCN2c1ccccc1)c1ccc(F)cc1 | 101% and 65.8% | 45.5% and 23.4% | 98.2% and 87.2% | 99.7% and 93.6% | 84.4% and 68% | 49.6% and 12% | 73.9% and 19.7% | 104% and 42.3% | 102% and 86.3%
Cc1nc2ccccc2c(=O)n1-c1ccccc1F | 112% | 79.1% | 105% | 102% | 105% | 93.9% | 98.7% | 108% | 105%
N#CC(C#N)=C(C#N)C#N | 110% | 95.8% | 104% | 107% | 104% | 98.1% | 102% | 110% | 108%
CC(=O)Nc1nc2c(s1)C1=CC[C@H]3[C@@H]4CC[C@H](OC(C)=O)[C@@]4(C)CC[C@@H]3[C@@]1(C)CC2 | 43.4% | 74.3% | 39.2% | 4.51% (active) | 43.3% | 44.1% | 39.8% | 93.7% | 50.8%
CC1(C)C2CCC1(CS(=O)(=O)O)C(=O)C2 (stereo not given) | 104% and 112% | 87.1% and 115% | 95.3% and 94.8% | 96.1% and 105% | 99% and 111% | 101% and 112% | 97.9% and 101% | 92.2% and 133% | 101% and 104%

Source: PubChem BioAssay (NCI)
